Assay results reported in PubChem BioAssay (NCI).
The panel holds about 83,000 compounds, 20% with a hit somewhere; the sample as a whole holds those more often.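 Activity criterion: percent growth below 10, measured after cells in 96-well plates were exposed to a single compound concentration for 48 hours.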 A number with no mark means an inactive call. Activity calls are given as the source filed them.

System: MDA-MB-468 breast
Assay: NCI-60 one-dose screen, 48 h (100 = growth as untreated, 0 = no growth, -100 = all killed)
Details: 10 µM unless noted

SMILES	growth
C=C(C)[C@@H]1CC[C@]2(C)[C@H](CC=C3[C@@H]4[C@H](C)[C@@H](C)CC[C@]4(CO)CC[C@]32C)[C@@]1(C)CCCN	-54.7% (active)
Fc1ccc(-c2cn3c(-c4c[nH]c5ccc(Br)cc45)csc3n2)cc1	74.9%
CCN(CC)c1ccc(/C=C/C(=O)c2cccc(NS(C)(=O)=O)c2)cc1	35.4%
COC(=O)C(=C\c1ccc2c(c1)OCO2)/C(=C/c1ccc2c(c1)OCO2)C(=O)OC	111%
COC1C(O)CC(OC2CC(OC3CC(O[C@@H]4C(=O)c5c(cc6cc(OC7CC(OC8CC(O)C(O)C(C)O8)C(O)C(C)O7)c(C)c(O)c6c5O)CC4[C@H](OC)[C@@H](O)C(C)=O)OC(C)C3O)OC(C)C2O)OC1C (stereo not given in full)	-40.1% (active)
O=C(c1nc2ccccc2[nH]1)C1[C@@H](c2cccc(O)c2)C2CC3CCCCC3N2[C@@]12C(=O)Nc1cc(Cl)ccc12 (stereo not given in full)	32.5%
COC(=O)c1ccc(NC(=O)CSc2nc3ccccc3c(=O)n2-c2ccccc2)cc1	104%
C#Cc1cccc(NC(=O)c2ccc(NC(=O)CCl)cc2)c1	-34.6% [8.25 µM] (active)
COC(=O)[C@H]1[C@H](OC)[C@@H](OC(=O)/C=C/c2ccncc2)CC2CN3CCc4c([nH]c5cc(OC)ccc45)[C@@H]3C[C@@H]21 (stereo not given in full)	53.6%
COc1ccc(Nc2nc(N)nc3c2CCc2occc2-3)cc1	101%
Fc1ccccc1Nc1ccc2nnc(-c3ccncc3)n2n1	105%
CCCc1cc2cc(-n3nc(C)c4c3CC(C)(C)CC4=O)cc(NC3CCC(O)CC3)c2c(=O)[nH]1 (stereo not given)	-0.951% (active)
CC1=C(C)C(=O)C(Nc2cccc(C(=O)OC(C)(C)C)c2)=CC1=O	37.5%
CCNC(=O)Oc1ccc(/C(=C(/C)c2ccc(OC)cc2)c2ccc(OCCN3CCCCCC3)cc2)cc1	38.3%
CC(=O)N1N=C(c2ccc(-n3ccc(C(F)(F)F)n3)c(F)c2)CC1c1ccc[nH]1 (stereo not given)	117%
O=C(Nc1cccnc1Nc1ccc(F)cc1)c1cn(Cc2cccc(Oc3ccccc3)c2)nn1	63.5%
O=C(CSc1ccc2nnc(-c3cccc(F)c3)n2n1)Nc1ccc2c(c1)OCO2	23%
CC1=C(/C=C/C(C)=C/C=C/C(C)=C/C(=O)Nc2ccc(O)cc2)C(C)(C)CCC1	30.1%
COc1cccc(NC(=O)[C@H](C(C)C)n2c(=O)[nH]c3ccccc3c2=O)c1	101%
O=C(C(=O)N1CCOCC1)c1ccc(O[C@H]2O[C@H](CO)[C@@H](O)[C@H](O)[C@@H]2O)cc1	97.5%

SMILES	growth
COc1ccc(C2c3[nH]c4ccc(Cl)cc4c3CCN2c2oc(CO)nc2C#N)cc1 (stereo not given)	25.2%
Cn1cc(-c2nc(-c3c[nH]c4ccccc34)cs2)c2cccnc21	-12.5% (active)
Cc1nnc(N/N=C/c2ccc([N+](=O)[O-])o2)[nH]c1=O	31.2%
CCCCCCCCO	98.9%
CCCS(=O)(=O)c1nc(NC2CC2)cc(-c2ccc3c(ccn3C3CC(C)(C)NC(C)(C)C3)c2)n1	-72.4% (active)
Nc1nc2ccccc2c2c1S(=O)(=O)c1ccc(Cl)cc1C2=O	10.8%
O=C1[C@H]2Cc3c([nH]c4ccccc34)[C@H](c3ccc(Br)cc3)N2C(=O)CN1C1CCN(CC2CCCCC2)CC1	80.1%
CC(C)c1nc(N(C)S(C)(=O)=O)nc(-c2ccc(F)cc2)c1/C=C/[C@@H](O)C[C@@H](O)CC(=O)O	99.4%
Cc1c[n+](Cc2ccc3ccccc3c2)cn1Cc1ccc2ccccc2c1	-22.6% (active)
COc1ccc(C(=O)c2cc(OC)c(OC)c(OC)c2)cc1/C=C/C(=O)c1ccc(F)cc1	90.4%
COc1cc(-c2cc(/C=C/C(=O)c3ccc(Cl)c(Cl)c3)[nH]n2)cc(OC)c1OC	7.24% (active)
CC(=O)Nc1ccc2c(c1)Cc1c(F)c(F)c(F)c(F)c1-2	82.5%
C#Cc1ccc(-n2c(/C=C/c3ccc(O)cc3)nc3ncccc3c2=O)cc1	-10.6% (active)
COc1ccc(C(=O)c2cc(F)c(F)c(OC)c2F)cc1OC(=O)CCl	61.3%
Cn1ccnc1C(=O)/C=C/c1ccc(C(=O)Nc2ccc(S(F)(F)(F)(F)F)cc2)cc1	14.5%
CCOP(=O)(OCC)OC[C@]12CCC(C)(C)C[C@H]1C1=CC[C@@H]3[C@@]4(C)C/C(=C\c5cccnc5)[C@H](OP(=O)(OCC)OCC)C(C)(C)[C@@H]4CC[C@@]3(C)[C@]1(C)CC2	-0.445% (active)
COc1cc(C2CC(c3ccc(C)cc3)=NN2C=O)ccc1OCCN(C)C (stereo not given)	93.1%
CN(C)c1ccc2c(N(C)C)cc(N(C)C)nc2c1	7.64% (active)
Nc1nc2c(c3ncccc13)C(c1cccc(Cl)c1)Cc1ncccc1-2 (stereo not given)	26.6%
CC(=O)Nc1ccc(/C=C/C(=O)c2ccccc2)cc1	52%
